An excerpt weighted towards active compounds, which were near 7.5% of everything screened.
NPC1 promoter act: qHTS Assay for NPC1 Promoter Activators; Huh7 NPC1 promoter luciferase reporter, 24 h; AID 485313, 2010; 2.4% of 320,000 active; Potency, µM (top dose mostly 9.22 µM), for the others: at the highest dose activation, usual class: activators; also: % of control where 0% means no effect; nearly all actives have a fitted effect of over 60% in size
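Luminescence read-out of NPC1 promoter-driven luciferase in stably transfected Huh7 cells; compounds delivered in DMSO and left 24 h at 37C, 5% CO2, qHTS titration format.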
SMN2 splice enh: qHTS Assay for Enhancers of SMN2 Splice Variant Expression; HEK293 SMN2-luciferase splicing reporter, luminescence, 30-36 h; Potency, µM (highest dose often 46.1 µM), inactives show at the top dose activity change, positive = activation, hits mostly activators; 2.8% of 210,000 active; AID 1458, 2008; also: % of control where 0% means no effect; nearly all actives have a fitted effect of over 55% in size
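HEK293 cells carry an SMN2 minigene-luciferase reporter in which exon 7 inclusion puts luciferase in frame. Cells were seeded at 2000 cells/well, attached for 10-12 hours, then exposed to compounds for 30-36 hours at 37C before ONE-Glo luminescence.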
ELG1 genotoxic: qHTS screen for small molecules that induce genotoxicity in human embryonic kidney (HEK293T) cells expressing luciferase-tagged ELG1. HEK293T ELG1-luciferase reporter, luminescence, 16 h. Potency, µM (series often up to 46 µM), inactives show top-dose activity change, positive = activation, hits mostly activators. 1.3% of 330,000 active. AID 504466, 2011; also: % of control where 0% means no effect; nearly all actives have a fitted effect of over 60% in size
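After overnight (16 hr) compound treatment at 37 °C, ELG1-luciferase HEK293T cells were lysed with ONE-Glo; luminescence quantified 30 min later at room temperature.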
Rab9 promoter act: qHTS Assay for Rab9 Promoter Activators; Huh7 Rab9 promoter-luciferase reporter, luminescence, 24 h; Potency, µM (top dose mostly 9.22 µM), inactives show at the top dose activation, negative = inhibition, most hits filed as activators; 2.8% of 320,000 active; also: % of control where 0% means no effect; nearly all actives have a fitted effect of over 60% in size
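Luciferase signal after 10 min detection reagent at ambient indicates Rab9 promoter upregulation; stably transfected Huh7 cells were treated 24 h with compound in DMSO at 37 °C, 5% CO2.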
FLuc modulator: qHTS profiling assay for firefly luciferase inhibitor/activator using purifed enzyme and Km concentrations of substrates (counterscreen for miR-21 project); AID 588342, 2011; Potency, µM (titrated, usually from 57.5 µM), for inactives: top-dose activity change, negative = inhibition, hits mostly inhibitors; purified FLuc, Km substrates, luminescence inhibition; Luciferin 4-monooxygenase (Photinus pyralis), P08659; 6.9% of 360,000 active;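 also: plate controls were vehicle for no effect and reference inhibitor for full effect; nearly all actives have a fitted effect of over 55% in size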
Target sequence (P08659 whole entry, looked up): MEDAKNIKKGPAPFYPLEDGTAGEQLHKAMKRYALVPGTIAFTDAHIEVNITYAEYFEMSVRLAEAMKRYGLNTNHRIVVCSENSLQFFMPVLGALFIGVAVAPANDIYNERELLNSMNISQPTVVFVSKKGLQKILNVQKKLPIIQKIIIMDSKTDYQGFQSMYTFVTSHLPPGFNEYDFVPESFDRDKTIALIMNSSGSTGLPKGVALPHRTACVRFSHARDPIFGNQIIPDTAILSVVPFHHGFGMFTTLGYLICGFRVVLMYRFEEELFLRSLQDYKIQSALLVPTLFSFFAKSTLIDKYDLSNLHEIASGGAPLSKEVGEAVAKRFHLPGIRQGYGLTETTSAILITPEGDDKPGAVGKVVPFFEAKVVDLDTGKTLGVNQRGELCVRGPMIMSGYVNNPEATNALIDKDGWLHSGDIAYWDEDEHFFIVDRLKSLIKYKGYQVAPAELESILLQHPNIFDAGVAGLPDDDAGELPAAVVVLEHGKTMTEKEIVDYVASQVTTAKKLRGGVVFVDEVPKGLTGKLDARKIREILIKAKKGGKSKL
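Purified P. pyralis luciferase, 10 nM final, with Km-level 10 uM D-luciferin and 10 uM ATP in 50 mM Tris acetate pH 7.5, 10 mM Mg acetate, 0.01% Tween-20, 0.05% BSA; 6-point qHTS titration about 60 µM downward; luminescence read.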
Numbers without * were called inactive; ? = inconclusive; . = no result given; [ ] = dose if it differs, or a comment. Calls follow the shape of the dose curve; as a rule, active = well fitted curve in the direction sought with a large enough effect; inconclusive = small, poorly fitted or top-dose-only effect, or another doubt; inactive = no such curve, though single readings can be large; an effect the other way counts as inactive or inconclusive. Potency is read from the fitted curve at half-maximal effect.

SMILES	NPC1 promoter act	SMN2 splice enh	ELG1 genotoxic	Rab9 promoter act	FLuc modulator
Cc1cccnc1NC(=S)NC(=O)/C=C/c1ccco1	3%	13%	?	?	?
COc1ccccc1NC(=O)c1cc2ccccc2o/c1=N\O	29%	-8%	16%	4µM*	?
Nc1ccc2nc(CCCCc3nc4ccccc4[nH]3)[nH]c2c1	-10%	.	-3%	0%	4%
CC(C)NC(=O)c1cc2ccccc2o1	-2%	1%	-2%	0%	-8%
CCc1ccc(C(=O)c2cn(CC(=O)Nc3cc(C)ccc3C)c3nc(C)ccc3c2=O)cc1	.	.	.	.	-4%
CC(=O)Nc1ccc(-c2csc(Nc3ccc(S(N)(=O)=O)cc3)n2)cc1	-12%	7%	5%	-4%	-3%
Cc1cccc(C(=O)Nc2sc3c(c2C(=O)O)CCC3)c1	?	.	6%	26%	17µM*
Clc1ccc(-c2cc(CN3CCOCC3)no2)cc1	1.6µM*	.	?	0.89µM*	12µM*
CCCc1nnc(NC(=O)CCC(=O)NCc2ccccc2Cl)s1	-1%	.	-1%	-3%	-2%
Cc1ccc(C(=O)N/N=C\c2c(C)nn(-c3ccccc3)c2Cl)cn1	3%	?	6%	-4%	11µM*
Cc1ccc(CNC(=O)Nc2cccc(C)c2)cc1	?	?	?	2.8µM*	9.5µM*
COc1cc(/C=N/NC(=O)c2nc(C)cc(C)n2)ccc1O	14%	?	9%	19%	?
Cc1nc2ccc(NC(=O)N(C(C)C)C(C)C)cc2s1	9%	7%	?	2%	?
CCOc1ccc(N=c2scc(-c3ccccc3)n2CCO)cc1	18%	?	16%	8%	15µM*
Nc1nc(-c2ccc3c(c2)OCCO3)cs1	3.5µM*	16µM*	21µM*	3.5µM*	9.5µM*
O=C(N/N=C/c1ccccc1F)c1ccccc1OCc1ccccc1	-23%	.	-12%	-19%	17µM*
COc1ccc(C2CC(=O)c3cnc(N4CCc5ccccc54)nc3C2)cc1OC (stereo unspecified)	0%	.	-3%	-3%	-1%
Cc1ccc(NC(=O)C[n+]2ccccc2)cc1[N+](=O)[O-]	11%	13%	1%	5%	1%
COc1ccc(OCCOC(=O)c2cccs2)cc1	1%	0%	23µM*	-8%[1.84 µM]	17µM*
O=C(O)c1cccc(NC(=O)c2ccc(N3C(=O)c4ccc(C(=O)Nc5cccc(C(=O)O)c5)cc4C3=O)cc2)c1	17%	.	0%	?	27µM*
CCOc1ccc(C(=O)NCC(=O)N2CCCCCCC2)cc1	-1%	.	-1%	0%	-3%
c1ccc(Nc2scc(-c3ccccc3)[n+]2Cc2ccco2)cc1	-4%	-7%	?	?	17µM*
CCc1ccc(-c2nn(CC(=O)NCc3ccccc3)c3c2cnc2ccc(F)cc23)cc1	.	.	.	.	4%
COc1ccc(C(=O)O/N=C(\C)c2nccs2)cc1	-2%	.	1%	15%	0.48µM*
CC(=O)Nc1ccc(NC(=O)CC2(CC(=O)N3CCOCC3)CCCC2)cc1	-1%	.	4%	-7%	5%
SMILES	NPC1 promoter act	SMN2 splice enh	ELG1 genotoxic	Rab9 promoter act	FLuc modulator
Cc1ccc(C(=O)NC2=NCCS2)cc1	2.8µM*	.	?	3.5µM*	11µM*
Cc1occc1C(=O)N/N=C/c1cccnc1	12%	16%	15%	10%	-23%
O=C1CN(C(=O)COC(=O)CCc2ccccc2O)c2ccccc2N1	.	.	-1%	.	.
CCOC(=O)c1nn(-c2ccc3ccccc3c2)cc1O	?	13%	15µM*	23%	8.5µM*
COc1ccc2oc(C(=O)Nc3ccccn3)c(C)c2c1	?	.	?	4µM*	0.6µM*
CN(C)c1ccc(/C=C/C(=O)c2cc(Cl)ccc2O)cc1	?	.	0%	2%	9.5µM*
CCCCn1cc(S(=O)(=O)c2ccccc2)c(=O)c2cc(C)ccc21	-1%	.	-2%	-12%	1%
CC(NC(=O)COC(=O)CNC(=O)c1ccc(-c2ccccc2)cc1)c1ccccc1 (stereo unspecified)	6%	.	-2%	9%	17µM*
Cn1cc([N+](=O)[O-])c(C(=O)Nc2ccc(C(=O)N3CCCCC3)cc2)n1	-2%	2%	0%	1%	4%
CCOC(=O)COn1c(=O)c(-c2cc3ccccc3o2)[n+]([O-])c2ccccc21	?	14µM*	?	2.2µM*	2.4µM*
O=C(CNC(=O)c1ccc(Br)cc1)c1ccccc1	2.8µM*	.	?	2µM*	4.8µM*
O=c1c2c(nc3cc(-c4ccc(F)cc4)[nH]n13)CCCC2	?	?	2.3µM*	0.45µM*	1.5µM*
CCn1c(C)nc2cc(C(=O)NNC(=S)Nc3ccc(C)cc3)ccc21	-3%	.	9%	-10%	?
Cn1c(CNC2CCCCC2)nc2ccccc21	1%	0%	-1%	-2%	4%
CCS(=O)(=O)C1=NN2C(=N)/C(=C\c3ccc(OC(=O)c4ccco4)c(Br)c3)C(=O)N=C2S1	-4%	.	2%[9.26 µM]	-2%	15µM*
COc1ccc(NC(=O)c2ccccc2NS(=O)(=O)c2ccc(C)cc2)c([N+](=O)[O-])c1	-5%	-56%	-2%	3%	-9%
CN(C)C(=O)c1cc(C(=O)c2ccc(F)cc2Cl)c[nH]1	?	.	13%	25%	?
COC(=O)C(C)Oc1ccc2cc(-c3ccccc3)c(=O)oc2c1 (stereo unspecified)	-1%	.	3%	-4%	24µM*
O=C(N/N=C/c1ccsc1)c1ccccn1	2.8µM*	.	?	4.5µM*	15µM*
O=C(Nc1cccc2nsnc12)c1ccc2c(c1)OCCO2	?	?	?	3.5µM*	11µM*
CCCOc1ccc(C(=O)Nc2cccc(NC(=O)c3cccc(Cl)c3)c2)cc1	.	29%	.	.	12µM*
Cc1oc(-c2ccccc2)cc1C(=O)Nc1cccc(/C=C\C(=O)O)c1	-4%	.	-1%	1%	15µM*
COC(=O)C1CCN(C(=O)Nc2ccc(OC)cc2)CC1	13%	2%	-1%	11%	-1%
Cc1ccc(OCC(=O)Nc2ccc(-c3nc4ccc(C)cc4o3)cc2)cc1	.	0.63µM*	.	.	-2%
CCOc1ccc(NC(=O)COc2ccc(C(=O)NCc3cccc(OC)c3)cc2OC)cc1	-3%	.	0%	-7%	-2%
